Rows were chosen to be rich in hits. Some 3.2% of all compounds tested hit in one or more screens of this group.
PMP22 txn: modulates PMP22 transcription in S16 Schwann cells | S16 Pmp22-F2sN Schwann cells, FLuc/NLuc coincidence luminescence, 24 h | Potency, µM (titrated, usually from 57.5 µM), actives largely listed as inhibitors | 2% of 43,000 active | AID 1508649; active means clear falling dose curves in both reporters; inconclusive means both reporters move, but less clearly or upward; inactive means either reporter flat; the % is the NLuc reporter signal
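S16(c9) Schwann cells with FLuc/NLuc coincidence reporter in the Pmp22 3' UTR; compounds pin-transferred, 24 h at 37C. Dual-luciferase read: FLuc first, then NLuc after Stop&Glo, each 10 min at room temperature.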
S16 F2sN tox: S16 Schwann cell cytotoxicity. S16 Pmp22-F2sN Schwann cells viability, CellTiter-Glo, 24 h. 0.48% of 43,000 active. Potency, µM (series often up to 57.5 µM), actives largely listed as cytotoxic. AID 1508642; further: nearly all actives have a fitted effect of over 65% in size
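Rat S16 Schwann reporter line, 24 h treatment with library compounds delivered at 23 nL per well. Cell viability by CellTiter-Glo luminescence.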
p53null 39C kill: kills p53 null cells at the nonpermissive temperature | H1299 p53-null (neo) cells, 39C, ATPlite viability, 24 h | Potency, µM (doses to about 46.1 µM), actives largely listed as cytotoxic | 0.97% of 55,000 active; further: nearly all actives have a fitted effect of over 50% in size
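Temperature-shift cytotoxicity format: compound titrations on p53-null or A138V-expressing H1299 cells held 24 hr at 39C, cell ATP then measured, AC50 from Hill model.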
pS6 MEF inh: reduces mTORC1 signaling in Tsc2 and p53 null MEF cells; Tsc2-/- p53-/- MEF, phospho-rpS6 immunofluorescence/PI, 24 h; Potency, µM (highest dose often 38.3 µM), most hits filed as inhibitors; 0.78% of 44,000 active; further: nearly all actives have a fitted effect of over 50% in size
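Plate MEFs (Tsc2-/-, p53-/-, empty vector) in DMEM/10% FBS; after 24 h add compound, incubate 24 h at 37 degree Celsius; fix in PFA/TX-100, block, stain phospho-rpS6 and 10 uM PI; scan at 488 nm; report % positive cells.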
p53null 32C kill: selectivity test: cytotoxicity in p53 null cells, permissive temperature; H1299-neo p53 null cells, ATP luminescence, 24 h, 32C; Potency, µM (top dose mostly 46.1 µM), hits mostly cytotoxic; 0.62% of 55,000 active; AID 903; further: nearly all actives have a fitted effect of over 55% in size
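H1299-neo (p53-null) cells, 600/well, were pre-incubated overnight at 37C, then exposed to compounds at up to 46 uM for 24 hr at 32C. Viability was measured as ATP content by luminescence, and AC50 values came from Hill fits.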
NLuc sat counter: counter-screen for PMP22 expression modulators: NanoLuc inhibition, saturating substrate. shares compounds with PMP22 txn. Secreted NLuc enzyme (filtered S16 cell medium), Nano-Glo luminescence. Potency, µM (top dose mostly 57.5 µM), most hits filed as inhibitors. 4% of 690 active
NLuc Km counter: NanoLuc inhibition at Km substrate, PMP22 artifact check; shares compounds with PMP22 txn; secreted NLuc enzyme, coelenterazine luminescence, Km conditions; Potency, µM (doses to about 57.5 µM), hits mostly inhibitors; 5% of 690 active
FLuc counter: firefly luciferase enzyme inhibition artifact for PMP22 screen; 690 tested, under 10 active; Potency, µM (series often up to 57.5 µM), usual class: inhibitors; purified P. pyralis FLuc, luminescence, 10 min; AID 1508640; shares compounds with PMP22 txn
Target sequence (P08659 whole entry, looked up): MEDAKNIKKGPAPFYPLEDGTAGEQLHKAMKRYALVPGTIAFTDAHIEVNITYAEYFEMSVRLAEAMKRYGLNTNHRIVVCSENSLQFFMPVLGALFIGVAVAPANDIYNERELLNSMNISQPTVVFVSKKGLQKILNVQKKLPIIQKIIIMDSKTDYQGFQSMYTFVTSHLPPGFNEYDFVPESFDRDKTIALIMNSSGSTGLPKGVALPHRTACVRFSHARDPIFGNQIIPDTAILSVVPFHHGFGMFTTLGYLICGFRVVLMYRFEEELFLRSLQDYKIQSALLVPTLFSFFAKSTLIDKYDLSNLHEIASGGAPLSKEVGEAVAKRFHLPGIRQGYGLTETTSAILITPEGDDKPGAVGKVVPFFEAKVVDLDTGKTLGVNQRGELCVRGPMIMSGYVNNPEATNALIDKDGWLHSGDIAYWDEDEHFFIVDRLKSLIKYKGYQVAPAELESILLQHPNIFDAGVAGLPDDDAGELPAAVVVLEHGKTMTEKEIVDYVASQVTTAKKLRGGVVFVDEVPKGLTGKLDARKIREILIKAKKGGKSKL
S16 viab conf: confirmation of cytotoxicity in S16 Pmp22-F2sN Schwann cells (luciferase reporters placed in the Pmp22 gene). shares compounds with PMP22 txn. Potency, µM (doses to about 57.5 µM), hits mostly cytotoxic. S16 Schwann cells viability, CellTiter-Glo ATP luminescence, 24 h. 7% of 690 active
PMP22 txn cnf: PMP22 transcription modulation, confirmatory; S16 Schwann cells Pmp22-F2sN, dual luciferase, 24 h; shares compounds with PMP22 txn; Potency, µM (titrated, usually from 57.5 µM), hits mostly inhibitors; 22% of 690 active; AID 1508646; active means clear falling dose curves in both reporters; inconclusive means both reporters move, but less clearly or upward; inactive means either reporter flat; the % is the FLuc reporter signal
PMP22 HiBiT cnf: confirmation of modulators of rat PMP22 protein expression | S16 Schwann cells Pmp22-HiBiT, luminescence, 48 h | 95 tested, under 10 active | shares compounds with PMP22 txn | AID 1508647 | Potency, µM (highest dose often 27.9 µM), most hits filed as inhibitors
Target sequence (P25094 whole entry, looked up): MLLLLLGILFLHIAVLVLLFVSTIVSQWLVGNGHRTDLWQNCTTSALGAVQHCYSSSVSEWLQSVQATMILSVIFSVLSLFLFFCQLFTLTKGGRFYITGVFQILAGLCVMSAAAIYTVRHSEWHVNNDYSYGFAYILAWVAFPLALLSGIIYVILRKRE
A number is an active result; . = inactive; ? = inconclusive; / = no result given. Unless noted, the call rests on the fitted dose curve; in most records, active means well fitted curve in the direction sought with a large enough effect; inconclusive means small, poorly fitted or top-dose-only effect, or another doubt; inactive means no such curve, though single readings can be large; an effect the other way counts as inactive or inconclusive.

SMILES	PMP22 txn	S16 F2sN tox	p53null 39C kill	pS6 MEF inh	p53null 32C kill	NLuc sat counter	NLuc Km counter	FLuc counter	S16 viab conf	PMP22 txn cnf	others
COc1cc(NC(=O)CC2C(=O)OCCN2Cc2ccccc2)cc(OC)c1 (configuration not stated)	.	.	/	.	/	/	/	/	/	/
COc1cc(OC)c(OC)cc1/C=C/c1nc2cc3ccccc3cc2c(=O)n1-c1ccc(F)cc1F	9.5µM	?	.	.	.	3.1µM	2.2µM	?	.	.
CCCCCOc1ccccc1CN1C(=O)C(=O)c2cc(C)ccc21	14µM	.	?	?	.	?	?	.	.	?
Cc1cc(C)cc(NC(=O)c2ccc3oc(=O)c(S(=O)(=O)c4ccc(F)cc4)cc3c2)c1	11µM	.	.	.	.	.	.	.	.	.
Cc1ccc(C)c(N2CCN(CCCNC(=O)c3ccc4nc(C(C)C)oc4c3)CC2)c1	11µM	?	.	.	.	?	?	.	?	?
CCc1ccc(NC(=O)Cn2c(=O)n(-c3ccc(OC)cc3)c(=O)c3ccc(C(=O)NCc4ccc(C)cc4)cc32)cc1	13µM	.	?	?	?	.	.	.	?	12µM	PMP22 HiBiT cnf=?
Cc1ccc(C)c(N2CCN(C(=O)Cn3cnc4onc(-c5ccc(F)cc5)c4c3=O)CC2)c1	.	.	.	.	.	/	/	/	/	/
CCOc1ccc(C(=O)c2cnc3ccc(Cl)cc3c2S(=O)(=O)c2ccc(C)cc2)cc1	14µM	.	.	.	.	.	.	.	.	19µM	PMP22 HiBiT cnf=.
COc1ccc(C(C(=O)NCc2ccccc2)N(C(=O)Cn2nnc3ccccc32)c2ccc(F)cc2)cc1 (configuration not stated)	11µM	.	.	.	.	.	.	.	.	.
CCC1=Nc2cc(C(=O)NCc3ccccc3Cl)ccc2Sc2ccc(C)cc21	10µM	.	.	?	.	.	.	.	.	.
CCN(CC)CCNC(=O)Cn1ncc2c3ccccc3n(Cc3ccc(Cl)cc3)c2c1=O	?	?	.	.	.	/	/	/	/	/
CCc1cccc(NS(=O)(=O)c2ccc3c(c2)CC(C)N3C(=O)C2CC2)c1 (configuration not stated)	?	?	.	.	.	/	/	/	/	/
CCOC(=O)N1CCN(Cc2nc3cc(NC(=O)c4ccc([N+](=O)[O-])cc4)ccc3n2C(C)C)CC1	14µM	.	.	?	.	?	19µM	.	?	?
COc1ccc(C2C(=O)N(C3CCCCCC3)CC(=O)N2Cc2ccccc2)cc1 (configuration not stated)	/	/	.	.	.	/	/	/	/	/
Cc1cccc(N2CCN(C(=O)C3CCN(S(=O)(=O)c4ccc5c(c4)oc(=O)n5C)CC3)CC2)c1C	20µM	.	.	.	.	.	.	.	.	.
COc1cc(OC)c(NS(=O)(=O)c2ccc3c(c2)NC(=O)CCS3)cc1Cl	14µM	?	.	.	.	?	?	.	.	?
Cc1ccc(S(=O)(=O)Cc2ccc(C(=O)N3CCN(c4cccc(C)c4C)CC3)o2)cc1	14µM	.	.	?	.	.	.	.	.	?
COc1cccc(CNC(=O)C(NS(=O)(=O)c2ccc3c(c2)oc(=O)n3C)C(C)C)c1 (configuration not stated)	.	.	.	.	.	/	/	/	/	/
CCc1ccc(NC(=O)CN2C(=O)C(=O)c3ccccc32)cc1	.	.	.	.	.	/	/	/	/	/
Cc1ccc(Nc2c3c(nc4ccccc24)CCC3)cc1F	16µM	.	?	.	.	.	?	.	.	?
CCc1cccc(NC(=O)Cn2c(=O)n(CCC(=O)NCc3ccccc3Cl)c(=O)c3sccc32)c1	?	?	?	?	.	/	/	/	/	/
Cc1ccccc1C1=CCN(c2ncc(NC(=O)c3ccc(Cl)cc3)cc2C(=O)O)CC1	?	.	.	.	.	/	/	/	/	/
Cc1ccc(C)c(Nc2cc(C(=O)NCCCN(C)C3CCCCC3)c3ccccc3n2)c1	?	?	?	?	.	/	/	/	/	/
Cc1ccccc1NC(=O)Cn1c(=O)n(Cc2ccc3c(c2)OCO3)c(=O)c2ccc(C(=O)NC3CCCCC3)cc21	11µM	?	.	.	.	.	.	.	24µM	15µM
O=C(COc1ccccc1)Nc1ccc(OCc2cc(=O)n3ccsc3n2)cc1	.	.	.	.	.	/	/	/	/	/
SMILES	PMP22 txn	S16 F2sN tox	p53null 39C kill	pS6 MEF inh	p53null 32C kill	NLuc sat counter	NLuc Km counter	FLuc counter	S16 viab conf	PMP22 txn cnf	others
Cc1ccc(C)n1-c1nnc(N2CCCC(C(=O)NCc3cccc(F)c3)C2)s1 (configuration not stated)	15µM	.	.	.	.	.	.	.	.	?
Cc1ccc(-c2[nH]c3ccccc3c2SCCNC(=O)c2ccc(S(=O)(=O)N(C)C)cc2)cc1	?	?	.	.	.	/	/	/	/	/
CCc1ccc(C(=O)c2cn(CC(=O)Nc3ccc4c(c3)OCO4)c3ccc(CC)cc3c2=O)cc1	13µM	.	?	.	.	.	.	.	?	12µM	PMP22 HiBiT cnf=?
O=C(NCCSc1c(-c2ccc(Cl)cc2)[nH]c2ccccc12)c1ccc(S(=O)(=O)N2CCOCC2)cc1	.	?	.	.	.	/	/	/	/	/
COC(=O)c1ccc(CSc2nc3c([nH]c4ccccc43)c(=O)n2-c2cccc(Cl)c2)o1	18µM	.	.	.	.	?	.	.	?	6.1µM
CN(C)c1ccc(C(=O)Nc2cccc(-c3nc4cccnc4s3)c2)cc1	?	.	.	.	.	/	/	/	/	/
COc1ccc(CCNC(=O)CSc2nc3ccccc3nc2Cc2ccc(C)cc2)cc1OC	.	.	.	.	.	/	/	/	/	/
CCC(=O)N1c2ccccc2CC1C(=O)NCCc1ccc(Cl)cc1 (configuration not stated)	?	.	.	?	.	/	/	/	/	/
Cc1ccc(NC(=O)CN2C(=O)CCc3cc(S(=O)(=O)N4CCOCC4)ccc32)cc1N(C)C	.	.	.	.	.	/	/	/	/	/
Cc1ccc(Cc2c(C)nc3c(-c4ccccc4)c(C)[nH]n3c2=O)cc1	?	?	/	.	/	/	/	/	/	/

Compound activity (PubChem)
